# Measurements published in the supplement of paper PMC9694430.
# Experiments:
# Assay in all cases: thermal shift delta Tm vs DMSO control; higher = stronger stabilization (binding)
# Details in all cases: 12.5 µM; protein concentration 2 µM
# LOC_OS02G45750-cb003 = system: LOC_OS02G45750-cb003
# Method in brief: (§1)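 Purified, E. coli-expressed rice kinase domain constructs were tested by differential scanning fluorimetry in 96-well plates: 19.5 μl of 2 μM kinase in 100 mM potassium phosphate pH 7.5, 150 mM NaCl, 10% glycerol, 5 × SYPRO Orange, plus compound in DMSO. Fluorescence was read from 25°C to 95°C at 0.05°C/s. Melting temperatures came from Boltzmann fits, and the shift is the triplicate mean relative to protein with DMSO alone.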
# LOC_OS02G54510-cb004 = system: LOC_OS02G54510-cb004
# Method in brief: as §1
# LOC_OS03G04050-cb001 = system: LOC_OS03G04050-cb001
# Method in brief: as §1
# LOC_OS03G12390-cb001 = system: LOC_OS03G12390-cb001
# Method in brief: as §1
# LOC_OS03G27990-cb004 = system: LOC_OS03G27990-cb004
# Method in brief: as §1
# LOC_OS03G50450-cb001 = system: LOC_OS03G50450-cb001
# Method in brief: as §1
# LOC_OS03G50810-cb003 = system: LOC_OS03G50810-cb003
# Method in brief: as §1
# LOC_OS04G35114-cb001 = system: LOC_OS04G35114-cb001
# Method in brief: as §1
# LOC_OS04G38480-cb003 = system: T1, LOC_OS04G38480-cb003
# T1 sequence (whole entry): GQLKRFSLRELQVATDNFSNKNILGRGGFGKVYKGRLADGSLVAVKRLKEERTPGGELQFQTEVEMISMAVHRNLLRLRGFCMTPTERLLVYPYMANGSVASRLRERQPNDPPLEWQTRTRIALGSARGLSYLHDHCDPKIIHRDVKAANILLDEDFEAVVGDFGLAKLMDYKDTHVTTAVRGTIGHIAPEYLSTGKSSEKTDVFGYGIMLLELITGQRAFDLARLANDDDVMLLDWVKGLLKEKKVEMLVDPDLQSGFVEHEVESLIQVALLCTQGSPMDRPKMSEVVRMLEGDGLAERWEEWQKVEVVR
# Method in brief: as §1
# LOC_OS04G41100-cb001 = system: T2, LOC_OS04G41100-cb001
# T2 sequence (whole entry): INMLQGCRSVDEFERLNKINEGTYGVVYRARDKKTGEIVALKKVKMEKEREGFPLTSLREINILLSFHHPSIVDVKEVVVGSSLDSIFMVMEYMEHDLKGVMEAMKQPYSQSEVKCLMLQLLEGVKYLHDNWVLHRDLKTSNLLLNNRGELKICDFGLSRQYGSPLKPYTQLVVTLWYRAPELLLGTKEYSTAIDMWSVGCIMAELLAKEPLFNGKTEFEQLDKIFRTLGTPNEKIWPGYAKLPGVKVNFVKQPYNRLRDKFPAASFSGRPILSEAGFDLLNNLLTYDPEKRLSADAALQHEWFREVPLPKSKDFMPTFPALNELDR
# Method in brief: as §1
# LOC_OS04G57630-cb004 = system: LOC_OS04G57630-cb004
# Method in brief: as §1
# LOC_OS05G07850-cb002 = system: LOC_OS05G07850-cb002
# Method in brief: as §1
# LOC_OS05G16824-cb004 = system: LOC_OS05G16824-cb004
# Method in brief: as §1
# LOC_OS05G28520-cb001 = system: LOC_OS05G28520-cb001
# Method in brief: as §1
# LOC_OS05G30820-cb001 = system: LOC_OS05G30820-cb001
# Method in brief: as §1
# LOC_OS05G43570-cb004 = system: LOC_OS05G43570-cb004
# Method in brief: as §1
# LOC_OS06G16330-cb003 = system: LOC_OS06G16330-cb003
# Method in brief: as §1
# LOC_OS06G22820-cb001 = system: T3, LOC_OS06G22820-cb001
# T3 sequence (whole entry): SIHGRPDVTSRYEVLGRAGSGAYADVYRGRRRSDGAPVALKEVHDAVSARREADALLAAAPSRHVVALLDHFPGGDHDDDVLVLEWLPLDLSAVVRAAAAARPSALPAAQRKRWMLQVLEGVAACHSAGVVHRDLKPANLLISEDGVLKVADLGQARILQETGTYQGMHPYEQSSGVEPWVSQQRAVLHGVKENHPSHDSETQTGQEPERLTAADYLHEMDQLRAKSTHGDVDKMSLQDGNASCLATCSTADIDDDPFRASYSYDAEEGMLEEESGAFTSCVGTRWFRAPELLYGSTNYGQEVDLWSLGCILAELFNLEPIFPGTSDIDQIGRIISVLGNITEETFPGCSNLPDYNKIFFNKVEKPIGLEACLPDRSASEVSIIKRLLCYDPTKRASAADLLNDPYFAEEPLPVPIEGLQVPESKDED
# Method in brief: as §1
# LOC_OS07G06570-cb004 = system: LOC_OS07G06570-cb004
# Method in brief: as §1
# LOC_OS07G07230-cb001 = system: LOC_OS07G07230-cb001
# Method in brief: as §1
# LOC_OS06G16330-cb003, sequence (as listed by the source): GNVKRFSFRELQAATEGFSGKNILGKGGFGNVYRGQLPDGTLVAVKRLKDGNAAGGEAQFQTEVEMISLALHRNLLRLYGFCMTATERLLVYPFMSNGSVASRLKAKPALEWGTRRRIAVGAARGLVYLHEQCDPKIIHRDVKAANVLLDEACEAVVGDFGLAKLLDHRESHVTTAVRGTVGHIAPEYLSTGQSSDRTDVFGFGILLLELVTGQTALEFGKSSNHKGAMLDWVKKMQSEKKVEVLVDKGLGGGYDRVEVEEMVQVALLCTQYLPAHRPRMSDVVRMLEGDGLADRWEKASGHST
SMILES,thermal shift delta Tm (LOC_OS02G45750-cb003),thermal shift delta Tm (LOC_OS02G54510-cb004),thermal shift delta Tm (LOC_OS03G04050-cb001),thermal shift delta Tm (LOC_OS03G12390-cb001),thermal shift delta Tm (LOC_OS03G27990-cb004),thermal shift delta Tm (LOC_OS03G50450-cb001),thermal shift delta Tm (LOC_OS03G50810-cb003),thermal shift delta Tm (LOC_OS04G35114-cb001),thermal shift delta Tm (LOC_OS04G38480-cb003),thermal shift delta Tm (LOC_OS04G41100-cb001),thermal shift delta Tm (LOC_OS04G57630-cb004),thermal shift delta Tm (LOC_OS05G07850-cb002),thermal shift delta Tm (LOC_OS05G16824-cb004),thermal shift delta Tm (LOC_OS05G28520-cb001),thermal shift delta Tm (LOC_OS05G30820-cb001),thermal shift delta Tm (LOC_OS05G43570-cb004),thermal shift delta Tm (LOC_OS06G16330-cb003),thermal shift delta Tm (LOC_OS06G22820-cb001),thermal shift delta Tm (LOC_OS07G06570-cb004),thermal shift delta Tm (LOC_OS07G07230-cb001)
CC[C@@H](N)CNc1ccnc(-c2cc(-c3cnn(C)c3)ccc2O)n1,2.91 °C,-0.17 °C,0.27 °C,0.67 °C,0.75 °C,0.74 °C,1.49 °C,6.46 °C,1.41 °C,2.6 °C,1.21 °C,8.12 °C,8.38 °C,-0.2 °C,0.07 °C,0.12 °C,4.5 °C,0.55 °C,0.8 °C,0.48 °C
O=C1NC(=O)/C(=C/c2ccc3c(c2)OC(F)(F)O3)S1,1.3 °C,0.48 °C,0.81 °C,0.94 °C,0.43 °C,0.55 °C,0.65 °C,0.97 °C,1.58 °C,0.5 °C,0.83 °C,0.16 °C,-1.22 °C,0.96 °C,0.8 °C,0.74 °C,0.37 °C,0.72 °C,0.31 °C,0.11 °C
C[C@@H](Oc1cc(-n2cnc3ccc(CN4CCN(C)CC4)cc32)sc1C(N)=O)c1ccccc1C(F)(F)F,0.36 °C,-0.15 °C,0.2 °C,-0.35 °C,-0.09 °C,-0.03 °C,0.55 °C,2.11 °C,0.27 °C,0.39 °C,1.23 °C,2.4 °C,-4.79 °C,-0.16 °C,0.61 °C,0.21 °C,2.19 °C,0.97 °C,1.02 °C,0.47 °C
CNC(=O)c1cc(Oc2ccc(NC(=O)Nc3ccc(Cl)c(C(F)(F)F)c3)c(F)c2)ccn1 [Regorafenib (BAY 73-4506)],0.96 °C,0.56 °C,0.64 °C,0.1 °C,0.17 °C,0.33 °C,0.11 °C,0.48 °C,0.48 °C,0.52 °C,0.11 °C,1.47 °C,-2.37 °C,0.42 °C,0.34 °C,0.38 °C,-0.02 °C,0.83 °C,0.59 °C,0.35 °C
COc1cc(N2CCC(N3CCN(C)CC3)CC2)ccc1Nc1ncnc(Nc2ccccc2S(=O)(=O)C(C)C)n1,1.85 °C,0.1 °C,0.24 °C,1.69 °C,0.28 °C,0.36 °C,0.99 °C,0.74 °C,1.16 °C,0.34 °C,-0.16 °C,9.97 °C,-1.84 °C,0.49 °C,0.53 °C,0.45 °C,2.65 °C,0.91 °C,1.77 °C,0.45 °C
Cc1n[nH]c2ncc(C(=O)N3CCC[C@H]3c3ccc(Cl)cc3)cc12,0.21 °C,0.12 °C,0.41 °C,0.13 °C,0.35 °C,0.17 °C,0.18 °C,0.28 °C,0.98 °C,0.46 °C,0.01 °C,0.81 °C,-6.54 °C,0.03 °C,0.26 °C,0.19 °C,0.11 °C,0.56 °C,1.74 °C,0.45 °C
Nc1ccc(C(=O)Nc2cccc(-c3nc(N4CCOCC4)c4oc5ncccc5c4n3)c2)cn1,0.01 °C,0.01 °C,1.54 °C,0.36 °C,0.09 °C,0.25 °C,0.09 °C,0.9 °C,0.66 °C,0.52 °C,1.19 °C,1.25 °C,-3.13 °C,0.31 °C,0.83 °C,0.15 °C,0.32 °C,0.39 °C,0.88 °C,-0.01 °C
CC[C@@H]1C(=O)N(C)c2cnc(Nc3ccc(C(=O)N[C@H]4CC[C@H](N5CCN(CC6CC6)CC5)CC4)cc3OC)nc2N1C(C)C [Volasertib (BI 6727)],1.95 °C,0.58 °C,0.68 °C,0.73 °C,0.69 °C,1.23 °C,0.54 °C,1 °C,0.84 °C,0.24 °C,0.28 °C,1.33 °C,2.5 °C,-0.32 °C,0.58 °C,0.4 °C,0.46 °C,0.34 °C,0.62 °C,-0.12 °C
Cn1nccc1Nc1nccc(-c2ccn([C@H](CO)c3ccc(Cl)c(F)c3)c(=O)c2)n1,0.71 °C,0.28 °C,0.29 °C,2.16 °C,0.03 °C,0.11 °C,-0.12 °C,0.45 °C,0.14 °C,2.7 °C,0.08 °C,2.78 °C,-3.01 °C,1.03 °C,0.26 °C,0.16 °C,0.19 °C,0.56 °C,1.22 °C,0.87 °C
N#Cc1c(O)c2c(-c3ccc(-c4ccccc4O)cc3)csc2[nH]c1=O,1.29 °C,0.51 °C,0.84 °C,0.75 °C,0.45 °C,0.66 °C,0.88 °C,0.58 °C,1.99 °C,0.62 °C,0.93 °C,0.59 °C,-0.44 °C,1.06 °C,0.78 °C,1.18 °C,1.03 °C,0.91 °C,1.2 °C,0.19 °C
O=c1ncn2nc(Sc3ccc(F)cc3F)ccc2c1-c1c(Cl)cccc1Cl,0.54 °C,-0.07 °C,0.23 °C,0.07 °C,-0.01 °C,0.15 °C,0.34 °C,0.66 °C,1.17 °C,0.55 °C,0.07 °C,0.12 °C,0.83 °C,0.17 °C,0.49 °C,0.49 °C,-0.01 °C,0.66 °C,0.75 °C,0.14 °C
CC1(C)OCCn2c1nc1c(N3CCOCC3)nc(-c3cnc(N)nc3)nc12,-0.63 °C,0.42 °C,0.09 °C,-0.14 °C,0.19 °C,0.18 °C,0.33 °C,0.39 °C,0.75 °C,-0.13 °C,0.29 °C,1.01 °C,-0.61 °C,0.5 °C,0.57 °C,0.76 °C,2.07 °C,0.14 °C,1.2 °C,0.43 °C
